Among the data in PMC5700166 are binding signal values, retold here.

The experiment concerns the target T1, GST-Nv-NF-kB (Cys allele) (Nematostella vectensis, UniProt E5G601 2-411).
T1 sequence: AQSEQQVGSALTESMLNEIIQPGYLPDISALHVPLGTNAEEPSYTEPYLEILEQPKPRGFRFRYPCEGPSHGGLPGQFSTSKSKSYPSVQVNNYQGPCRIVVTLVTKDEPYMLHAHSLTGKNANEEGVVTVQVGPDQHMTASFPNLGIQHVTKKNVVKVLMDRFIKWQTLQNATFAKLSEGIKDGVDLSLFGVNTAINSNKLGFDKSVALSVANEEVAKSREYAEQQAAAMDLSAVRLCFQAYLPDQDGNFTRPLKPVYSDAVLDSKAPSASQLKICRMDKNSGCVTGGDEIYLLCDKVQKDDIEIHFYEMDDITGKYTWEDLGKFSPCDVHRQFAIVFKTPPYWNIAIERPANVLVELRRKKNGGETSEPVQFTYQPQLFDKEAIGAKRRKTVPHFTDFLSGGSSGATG
Nature of the experiment: protein-binding microarray (PBM); PBM: ~300 nM protein, 6 mM HEPES pH 7.8, 80 mM KCl, 0.5 mM EDTA, 0.5 mM EGTA, 6% glycerol, 35 ng/ul poly-dIdC, 1% milk, 1 h, room temperature; Ap Aiptasia and Nv Nematostella (sea anemones) / Co Capsaspora / Aq Amphimedon (sponge) / Dm Drosophila / Hu human; RHD is the Rel homology domain; high values mean tight binding. As to conditions: dsDNA, one strand shown.
The sequence “CCGATTAACATCAGGGGGTATACTGATGTTAATCGGGTCTTGATTCGCTTGACGCTGCTG” came in with a binding signal of 3.11 z-score.

With “CCGATTAACATCAGGGTAAAACCTGATGTTAATCGGGTCTTGATTCGCTTGACGCTGCTG”, the binding signal was determined as 3.16 z-score. “CCGATTAACATCAGAAGTTTCCCTGATGTTAATCGGGTCTTGATTCGCTTGACGCTGCTG” gave a binding signal of 5.91 z-score. In the case of “CCGATTAACATCAGGATCTTCCCTGATGTTAATCGGGTCTTGATTCGCTTGACGCTGCTG”, the binding signal came out at 3.68 z-score. For the sequence “CCGATTAACATCAGGGAGCCCCCTGATGTTAATCGGGTCTTGATTCGCTTGACGCTGCTG”, the binding signal is 4.79 z-score. Sequence “CCGATTAACATCAAAGTGTCCCCTGATGTTAATCGGGTCTTGATTCGCTTGACGCTGCTG” displayed a binding signal of 4.57 z-score.

The sequence “CCGATTAACATCACGTAAACCCCTGATGTTAATCGGGTCTTGATTCGCTTGACGCTGCTG” had a binding signal of 2.68 z-score. Under “CCGATTAACATCAGAAATCCCGCTGATGTTAATCGGGTCTTGATTCGCTTGACGCTGCTG” stands 2.85 z-score. “CCGATTAACATCATCCCCGTGTCTGATGTTAATCGGGTCTTGATTCGCTTGACGCTGCTG” yielded a binding signal of 3.34 z-score.

In turn, “CCGATTAACATCAGAATAACCCCTGATGTTAATCGGGTCTTGATTCGCTTGACGCTGCTG” returned a binding signal of 3.87 z-score. In turn, “CCGATTAACATCAGGGGTTTCCATGATGTTAATCGGGTCTTGATTCGCTTGACGCTGCTG” returned a binding signal of 5.04 z-score. For “CCGATTAACATCAGACATTCCCATGATGTTAATCGGGTCTTGATTCGCTTGACGCTGCTG”, the binding signal was 2.27 z-score.

“CCGATTAACATCAGGGGAAGGAATGATGTTAATCGGGTCTTGATTCGCTTGACGCTGCTG”: the binding signal stood at 5.34 z-score. In turn, “CCGATTAACATCACGGGTTTCCCTGATGTTAATCGGGTCTTGATTCGCTTGACGCTGCTG” had a binding signal of 4.58 z-score.

In the case of “CCGATTAACATCAGGGATTTCCATGATGTTAATCGGGTCTTGATTCGCTTGACGCTGCTG”, the binding signal worked out at 3.8 z-score.

Take “CCGATTAACATCAACCACCCCCTTGATGTTAATCGGGTCTTGATTCGCTTGACGCTGCTG”: the binding signal is 3.02 z-score.

On to “CCGATTAACATCACTGTTTTCCCTGATGTTAATCGGGTCTTGATTCGCTTGACGCTGCTG”, for which the binding signal amounted to 4.15 z-score. Under “CCGATTAACATCAGGGAAACCCATGATGTTAATCGGGTCTTGATTCGCTTGACGCTGCTG” stands 4.19 z-score; under “CCGATTAACATCAGATATTTCCCTGATGTTAATCGGGTCTTGATTCGCTTGACGCTGCTG”, 5.95 z-score. With “CCGATTAACATCAGGGCCCCCCCTGATGTTAATCGGGTCTTGATTCGCTTGACGCTGCTG” the figure was 4.21 z-score; with “CCGATTAACATCAGGATATTCCCTGATGTTAATCGGGTCTTGATTCGCTTGACGCTGCTG”, 5.16 z-score; with “CCGATTAACATCAGGGATACCCCTGATGTTAATCGGGTCTTGATTCGCTTGACGCTGCTG”, 5.69 z-score. Sequence “CCGATTAACATCAATTTTTCCCATGATGTTAATCGGGTCTTGATTCGCTTGACGCTGCTG” returned a binding signal of 4.2 z-score. In the case of “CCGATTAACATCACAAAACTCCCTGATGTTAATCGGGTCTTGATTCGCTTGACGCTGCTG”, the binding signal amounted to 6.58 z-score. The sequence “CCGATTAACATCAAACCCCCCCGTGATGTTAATCGGGTCTTGATTCGCTTGACGCTGCTG” gave a binding signal of 3.82 z-score. As for “CCGATTAACATCAACGCCCCCCCTGATGTTAATCGGGTCTTGATTCGCTTGACGCTGCTG”, the binding signal turned out to be 4.29 z-score.

In turn, “CCGATTAACATCAGGGGGGGTACTGATGTTAATCGGGTCTTGATTCGCTTGACGCTGCTG” came in with a binding signal of 3.45 z-score. For the sequence “CCGATTAACATCACACCCCCCCCTGATGTTAATCGGGTCTTGATTCGCTTGACGCTGCTG”, the binding signal was 3.24 z-score. Consider “CCGATTAACATCAAATCACCCCCTGATGTTAATCGGGTCTTGATTCGCTTGACGCTGCTG”, for which the binding signal was 4.59 z-score.

As to “CCGATTAACATCAAGGATTCCCGTGATGTTAATCGGGTCTTGATTCGCTTGACGCTGCTG”, the binding signal stood at 3.43 z-score.

As to “CCGATTAACATCAGGGGGACAAATGATGTTAATCGGGTCTTGATTCGCTTGACGCTGCTG”, the binding signal was determined as 4.84 z-score.

For the sequence “CCGATTAACATCACGTCCCCCCCTGATGTTAATCGGGTCTTGATTCGCTTGACGCTGCTG”, the binding signal was determined as 4.27 z-score. Regarding “CCGATTAACATCACCCACTTCCCTGATGTTAATCGGGTCTTGATTCGCTTGACGCTGCTG”, the binding signal stood at 1.67 z-score. The sequence “CCGATTAACATCACGTGTTTCCCTGATGTTAATCGGGTCTTGATTCGCTTGACGCTGCTG” returned a binding signal of 2.76 z-score. “CCGATTAACATCACCTTGGGAAATGATGTTAATCGGGTCTTGATTCGCTTGACGCTGCTG” came in with a binding signal of 1.7 z-score. On to “CCGATTAACATCAGGGGGTGTAATGATGTTAATCGGGTCTTGATTCGCTTGACGCTGCTG”, for which the binding signal was 3.16 z-score. Under “CCGATTAACATCAGGCGATTCCCTGATGTTAATCGGGTCTTGATTCGCTTGACGCTGCTG” stands 2.99 z-score; under “CCGATTAACATCACGGGACTCCCTGATGTTAATCGGGTCTTGATTCGCTTGACGCTGCTG”, 4.06 z-score; under “CCGATTAACATCAGGGAAAGAAATGATGTTAATCGGGTCTTGATTCGCTTGACGCTGCTG”, 3.74 z-score.
